Test results: PubChem BioAssay AID1224904 (Broad Institute, 2016)
Among all 37,000 compounds or so, about 290 (0.78%) were called active. Not shown: some 10% with an inconclusive outcome.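 How the source made its calls: active means mean inhibition of at least 10% in the main channel, exceeding the control channel by a set limit; inconclusive means inhibition of 10% or more but channel gap under a set limit; inactive means mean inhibition below 10%.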 The list comes from a sample in which actives are over-represented; it also holds similar structures and randomly drawn compounds.

Assay: DUX4 transcriptional activity inhibition in cells – 293T cells, Gaussia and Italica luciferase, primary screen (AID 1224904);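 on activity change, negative = inhibition: 0% = median of neutral control wells and -100% = median of positive control wells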
Conditions: 293T-iDUX4 ZSCAN4-Gaussia luciferase reporter, 24 h, stronger effect = lower value, concentration not given here; for Gaussia minus Italica difference: measured here: selective DUX4 reporter inhibition
[1] = measured here: Italica tet-on control reporter

Compound	activity change, negative = inhibition	activity change, negative = inhibition [1]	Gaussia minus Italica difference
COCC(=O)N1[C@@H](CO)[C@H](c2ccccc2)C12CN(C(=O)NC1CCCCC1)C2	12.7% (inactive)	4.2%	8.54%
O=C(Nc1ccccc1F)N1C[C@H]2[C@@H](c3ccccc31)[C@H](CO)N2C(=O)c1ccccn1	-3.65% (inactive)	-2.86%	-0.784%
COc1ccc(NC(=O)Nc2ccc3c(c2)[C@@H]2C[C@@H](CC(=O)NCc4ccncc4)O[C@@H](CO)[C@@H]2O3)cc1	-2.23% (inactive)	2.02%	-4.25%
COc1cccc(CNC(=O)[C@@H]2[C@@H](CO)[C@@H]3Cn4c(ccc(-c5ccncc5)c4=O)[C@H]2N3C(C)=O)c1	-3.74% (inactive)	-3.37%	-0.373%
CN(C)CC#Cc1ccc([C@@H]2[C@H](CO)N3CCCCN(C(=O)Nc4ccc(F)cc4)C[C@@H]23)cc1	15.2% (inactive)	5.12%	10.1%
CCC(=O)N1CC2(C1)[C@@H](c1ccc(-c3ccc(C#N)cc3)cc1)[C@H](CO)N2C(C)=O	10.1% (inactive)	-1.24%	11.4%
C[C@@H]1CN([C@@H](C)CO)C(=O)c2c(c3ccccc3n2C)-c2ccccc2CO[C@@H]1CN(C)Cc1ccc2c(c1)OCCN2C	-2.06% (inactive)	2.22%	-4.27%
CO[C@H]1CN(C)C(=O)c2ccc(NS(C)(=O)=O)cc2OC[C@@H](C)N(Cc2ccccc2)C[C@@H]1C	3.45% (inactive)	1.74%	1.71%
O=C(C[C@@H]1CC[C@H]2[C@@H](COC[C@@H](O)CN2Cc2nccs2)O1)NCc1ccc(-c2ccccc2)cc1	-5.3% (inactive)	-11.9%	6.63%
CN1C(=O)c2cc(NC(=O)c3cscn3)ccc2OC[C@H]2O[C@@H](CC(=O)NCC3CC3)CC[C@H]21	-3.18% (inactive)	-1.57%	-1.61%
O=C(C1CCC1)N1C[C@@H]2N[C@H](C1)C2c1ccc(-c2cncnc2)cc1 (stereo partly drawn)	-25.8% (active)	-0.405%	-25.4%
